Data on 61 compounds can be found in ChEMBL document CHEMBL3988442, “University of Dundee, Small-Polar-MMV Screening Library” (2021).

About 1,000 (1.4%) of roughly 69,000 compounds showed an effect of 50% or more. Many of the other results were omitted from the sample, so strong results are more common in it than they were.

The subject of this assay is Leishmania donovani. In words: Leishmania intramacrophage assay. Type of assay: functional, organism-based. More on the design: scale not given: in the data most compounds retested in dose-response had high values.

As to `Cc1cccc(CNC2CC3(CCN(CCO)CC3)c3ccccc32)n1.O=C(O)C(F)(F)F.O=C(O)C(F)(F)F` (stereo unspecified), the “Percent Effect” value (30.3 µM, […]) stood at 9.361%. On the same count and under the same terms, the figure for `Cc1ccc(CNC2CC3(CCN(CCO)CC3)c3ccccc32)s1.O=C(O)C(F)(F)F.O=C(O)C(F)(F)F` (stereo unspecified) is 81.48%; for `Cc1ccc2c(c1)C(N1CCOCC1)CC21CCNCC1` (stereo unspecified) it is 55.92%. In the case of `Cc1ccc2c(c1)C1(CCNCC1)CC2N1CCOCC1` (stereo unspecified), the “Percent Effect” value (30.3 µM, […]) was 11.46%.

`COCCN1CCC2(CC1)CC(NC(=O)CN(C)C)c1ccccc1O2.O=C(O)C(F)(F)F.O=C(O)C(F)(F)F` (stereo unspecified): the “Percent Effect” value (30.3 µM, […]) was determined as 52.21%. The same measure, in the same setting: in the case of `COCCN1CCC2(CC1)CC(NCc1ccc(C)s1)c1ccccc12.O=C(O)C(F)(F)F.O=C(O)C(F)(F)F` (stereo unspecified) it was 59.95%; in that of `COCCN1CCC2(CC1)CC(NC(=O)CC1CC1)c1ccccc1O2.O=C(O)C(F)(F)F` (stereo unspecified), -12.69%; in that of `COCC(=O)NC1CC2(CCN(CCO)CC2)c2ccccc21.O=C(O)C(F)(F)F` (stereo unspecified), 8.463%. The same measure, in the same setting: the figure for `COCCN1CCC2(CC1)CC(NCc1cncn1C)c1ccccc12.O=C(O)C(F)(F)F.O=C(O)C(F)(F)F` (stereo unspecified) is 17.77%; for `COCCN1CCC2(CC1)CC(NC(=O)COC)c1ccccc1O2.O=C(O)C(F)(F)F` (stereo unspecified) it is 15.07%; for `Cn1cncc1CNC1CC2(CCN(CC3CC3)CC2)c2ccccc21.O=C(O)C(F)(F)F.O=C(O)C(F)(F)F` (stereo unspecified) it is 22.11%.

For `CCC(=O)N1CCC2(CC1)CC(N1CCOCC1)c1cc(C)ccc12.O=C(O)C(F)(F)F` (stereo unspecified), the “Percent Effect” value (30.3 µM, […]) amounted to 12%.

`CCn1nccc1CNC(=O)C1CCCO1` (stereo unspecified): the “Percent Effect” value (30.3 µM, […]) is on record as 2.08%. `CNc1oc(-c2ccc(OC)c(S(=O)(=O)N3CCCC3)c2)nc1C#N`: the “Percent Effect” value (30.3 µM, […]) came out at 16.63%.

Take `CC(=O)N1CCC2(CC1)CC(NS(C)(=O)=O)c1ccccc1O2` (stereo unspecified): under “30.3 µM, […]”, the “Percent Effect” value was 6.966%.

Turning to `O=C(NCc1cccs1)c1nc2c(o1)CN(c1ncccn1)C2`, the “Percent Effect” value (30.3 µM, […]) worked out at 27.75%. With `CCn1c(CC2CCN(C(=O)c3ccnn3C)CC2)n[nH]c1=O`, the “Percent Effect” value (30.3 µM, […]) was 15.21%. As for `Cc1csc(CNC(=O)NCC(O)c2cccc(Cl)c2)n1` (stereo unspecified), for the setting “30 µM, 30.03 µM”, the “Percent Effect” value is 17.1%. With `CCCN(C(=O)c1csnn1)C1CCCN(Cc2ccccc2)C1` (stereo unspecified), for the setting “30.3 µM, […]”, the “Percent Effect” value is reported as 11.65%.

Turning to `COCCN1CCC2(CC1)CC(N1CCOCC1)c1cc(C)ccc12.O=C(O)C(F)(F)F.O=C(O)C(F)(F)F` (stereo unspecified), for the setting “30.3 µM, […]”, the “Percent Effect” value came out at 13.44%. Still for that read-out and setting: in the case of `COCCN1CCC2(CC1)CC(N1CCOCC1)c1ccc(C)cc12.O=C(O)C(F)(F)F.O=C(O)C(F)(F)F` (stereo unspecified) it was 56.38%; in that of `CC(=O)N1CCC2(CC1)CC(N1CCOCC1)c1ccc(C)cc12.O=C(O)C(F)(F)F` (stereo unspecified), 29.16%; in that of `COc1ccc(C(=O)Nc2c(C(=O)N(C)C)nn(C)c2C)cc1`, 25.81%. Still for that read-out and setting: in the case of `O=C1CC(c2ccsc2)c2snc(C(=O)O)c2N1` (stereo unspecified) it was 9.625%. Take `Cc1ccc(-c2nnc(SCC(=O)O)n2-c2ccc(C)cc2)cc1`: the “Percent Effect” value (30 µM, 30.03 µM) is given as 5.804%.

Regarding `CNc1nc(C)cc(NC2CCCN(C3Cc4ccccc4C3)C2)n1` (stereo unspecified), the “Percent Effect” value (30.3 µM, […]) is listed as 58.16%. On the same count and under the same terms, the figure for `Cc1ccc(NC2CCCN(C3Cc4ccccc4C3)C2)nn1` (stereo unspecified) is 23.72%. As to `CNc1cc(C)nc(NC2CCCN(C3Cc4ccccc4C3)C2)n1` (stereo unspecified), the “Percent Effect” value (30.3 µM, […]) amounted to 32.54%. As for `CN1CCN(C2CCN(Cc3nnc(C(C)(C)C)o3)CC2)C1=O`, the “Percent Effect” value (30 µM) is listed as 6.935%. Turning to `COc1cc(CNCCc2nc(C)cs2)cc2c1OCCO2.Cl`, the “Percent Effect” value (30 µM, 30.03 µM) is given as 9.472%. Regarding `COc1cccc(CN(C)C(C)c2ccco2)c1OCCn1ccnc1` (stereo unspecified), the “Percent Effect” value (30.3 µM, […]) amounted to 23.12%.

On to `CCCN(CC(=O)N(C)C)C(=O)c1ccc(-c2nc(C)cs2)cc1`, for which the “Percent Effect” value (30.3 µM, […]) is on record as 65.78%. Take `CCN(CC(=O)N(C)C)C(=O)c1ccc(-c2nc(C)cs2)cc1`: the “Percent Effect” value (30.3 µM, […]) was -16.68%. In the case of `CCCN(CC(=O)NC)C(=O)c1ccc(-c2nc(C)cs2)cc1`, the “Percent Effect” value (30.3 µM, […]) is 37%. For `Cc1cc(C2CCCN2Cc2cc(=O)n(C)c(=O)n2C)on1` (stereo unspecified), the “Percent Effect” value (30 µM, 30.03 µM) is on record as -11.72%. On to `COc1ccc(S(=O)(=O)NCCCc2nnc3nc(C)cc(C)n23)cc1`, for which the “Percent Effect” value (30.3 µM, […]) was determined as 5.677%. With `CC(C)n1cnnc1SCCN(C)c1ccccc1`, the “Percent Effect” value (30.3 µM, […]) was -1.184%.

With `O=C(Cn1cccc2cc(-c3ccc(F)cc3)nc1-2)N1CCC(O)CC1`, the “Percent Effect” value (30.3 µM, […]) stood at 2.575%. As for `CN(C)CCN(C)C(=O)Cn1cccc2cc(-c3ccc(F)cc3)nc1-2`, the “Percent Effect” value (30.3 µM, […]) was determined as 78.9%. Still for that read-out and setting: the figure for `COc1ccc(-c2cc3cccn(CC(=O)N4CCOCC4)c-3n2)cc1` is 23.65%; for `CC(C)(C)c1ncc2c(n1)CN(c1cc(NCCO)nc(N)n1)C2` it is 34.79%; for `O=C(C1CC(=O)N(c2n[nH]c3cc(Br)ccc23)C1)N1CCOCC1` (stereo unspecified) it is -3.266%. Same read-out and setting: the figure for `CC(C)CCNC(=O)c1ccc(Cl)c(NS(C)(=O)=O)c1` is 6.444%.

As for `O=C(Cc1ccsc1)N1C[C@@H]2CN(Cc3ccoc3)CCO[C@@H]2C1.O=C(O)C(F)(F)F`, the “Percent Effect” value (30 µM, 30.03 µM) was determined as 9.64%.

For the compound `COCCCNC(=O)CN(C)C(=O)c1ccc(OC)cc1O`, the “Percent Effect” value (30 µM) is 24.99%.

Turning to `COc1ccc(OCCN(C)C(=O)c2ccc(OC)cc2O)cc1`, for the setting “30.3 µM, […]”, the “Percent Effect” value was determined as 55.32%. Take `COCCN(C)C(=O)c1ccc(OC)cc1O`: under “30 µM, 30.03 µM”, the “Percent Effect” value is reported as -17.55%. Turning to `CCN(C)C(=O)CN1CCC(c2cc(N3CCOCC3)nc(C)n2)CC1`, the “Percent Effect” value (30.3 µM, […]) is -1.668%. Same read-out and setting: in the case of `Nc1cc(N2CCC(c3cc(Cc4ccccc4)n[nH]3)CC2)ccn1` it was 96.12%; in that of `Nc1nc(O)cc(N2CCC(c3cc(Cc4ccccc4)n[nH]3)CC2)n1`, 4.937%; in that of `Cc1cc(CN2CCC(c3cc(Cc4ccccc4)n[nH]3)CC2)[nH]n1`, 26.02%. Still for that read-out and setting: the figure for `Cc1ccc(N2CCC(c3cc(Cc4ccccc4)n[nH]3)CC2)nn1` is 15.09%. The same measure, in the same setting: in the case of `Nc1nccc(N2CCC(c3cc(Cc4ccccc4)n[nH]3)CC2)n1` it was 63.85%. As to `NC(=O)NCCC(=O)N1CCC(c2cc(Cc3ccccc3)n[nH]2)CC1`, under “30.3 µM, […]”, the “Percent Effect” value is on record as -20.51%.

For the compound `COc1ccc(CN2CCCCC2c2n[nH]cc2-c2cc(C)no2)cc1.Cl` (stereo unspecified), where the note is “30.3 µM, […]”, the “Percent Effect” value was -16.67%. Regarding `CCn1ncc2c1CCCC2NCc1cc(OC)cc(OC)c1` (stereo unspecified), where the note is “30 µM”, the “Percent Effect” value was 1.972%.

Turning to `Cc1nc(C2(O)CCCNCC2)sc1CCOc1ccc(F)c(F)c1.Cl` (stereo unspecified), the “Percent Effect” value (30.3 µM, […]) was 85.82%.

As to `Cc1cc(CNC(=O)NCCOc2ccc(F)c(F)c2)on1`, the “Percent Effect” value (30.3 µM, […]) was determined as 0.6606%. The same measure, in the same setting: in the case of `CC1(C(=O)NCc2cccnc2Oc2ccc(F)c(F)c2)CCCNC1` (stereo unspecified) it was -16.47%. Regarding `Cc1nccc(CNC(=O)NCCOc2ccc(F)c(F)c2)n1`, where the note is “30 µM, 30.03 µM”, the “Percent Effect” value is given as 3.237%. As to `Cc1nc(C2(O)CCCNCC2)sc1CCOc1ccc(F)cc1.Cl` (stereo unspecified), under “30.3 µM, […]”, the “Percent Effect” value was found to be 8.294%.
